# Measured values as given in PubChem BioAssay (NCATS).
# Results filed as inconclusive are left out. A call without a number means that no potency is given here. Values without a mark were called inactive. The source made the active and inactive calls. The call rests on the fitted dose curve; in most records, active means well fitted inhibition curve with a large enough effect; inconclusive means small, poorly fitted or top-dose-only effect; inactive means flat fitted curve, though single readings scatter.
# Molecular target: Aldehyde dehydrogenase, mitochondrial (Homo sapiens) (UniProt P05091)
# Assay: qHTS for Inhibitors of the Aldehyde Dehydrogenase Family (ALDH2) Primary screen (AID 2061308); further: nearly all actives have a fitted effect of over 55% in size
# Conditions: ALDH2 enzyme inhibition qHTS, 1536-well; series mostly up to 56 µM
Compound,Potency,"activity change, negative = inhibition"
C=C1CC2C(C)(CCC(=O)O)C(C(C)(C)O)CCC2(C)C2(C(=O)OC)C(=O)C(C)(O)C(=O)C12C (stereo unspecified),inactive,
C=C1CC[C@@H]2[C@](C)(CO)[C@H](O)CC[C@@]2(C)[C@@H]1C/C=C1/C(=O)OCC1OC(=O)/C(=C/CO)C(O)C[C@@H]1C(=C)CC[C@@H]2[C@](C)(CO)[C@H](O)CC[C@]21C (stereo partly specified),inactive,
CCN(CC)CCCCCCNc1cc(OC)cc2c(C)ccnc12,inactive,
CC1(C)C[C@H]2C3=CCC4[C@@]5(C)CC[C@H](O[C@H]6O[C@H](C(=O)O)[C@@H](O)[C@H](O)[C@H]6O[C@H]6O[C@H](CO)[C@@H](O)[C@H](O)[C@H]6O[C@@H]6O[C@H](CO)[C@@H](O)[C@H](O)[C@H]6O)[C@](C)(CO)C5CC[C@@]4(C)[C@]3(C)CC[C@@]2(C)[C@H](O[C@@H]2OC[C@H](O)[C@H](OC3O[C@H](CO)[C@@H](O)[C@H](O)[C@H]3O)[C@H]2O)[C@@H]1O (stereo partly specified),,2.01% [at 11.2 µM]
CC1(C)CC[C@]2(C(=O)O[C@@H]3O[C@H](CO)[C@@H](O)[C@H](O)[C@H]3O)CC[C@]3(C)C(=CCC4[C@@]5(C)CC[C@H](O[C@H]6O[C@H](CO)[C@@H](O)[C@H](O[C@@H]7O[C@H](CO)[C@@H](O)[C@H](O)[C@H]7O)[C@H]6O)C(C)(C)C5CC[C@]43C)[C@@H]2C1 (stereo partly specified),inactive,
C=C1C(O)C[C@@H]2C(C(=O)O)=CO[C@@H](O[C@@H]3O[C@H](CO)[C@@H](O)[C@H](O)[C@H]3OC(=O)c3ccc(O)cc3)[C@H]12 (stereo partly specified),inactive,
